An excerpt weighted towards active compounds, which were near 21% of everything screened.
Pf growth 48h – Primary qHTS for delayed death inhibitors of the malarial parasite plastid, 48 hour incubation; P. falciparum luciferase growth in erythrocytes, 48 h; Potency, µM (highest dose often 28.7 µM), usual class: inhibitors; 310,000 compounds, 5.9% hits; active = well fitted inhibition curve with a large enough effect; inconclusive = small, poorly fitted or top-dose-only effect, or another doubt; inactive = no such curve, though single readings can be large or run the other way
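Compounds are pin-transferred into medium, infected erythrocytes (2% hematocrit, 0.1% parasitemia final) are added, and plates sit one parasite generation at 37 C in 5% CO2. Detection reagent is then added and luminescence measured.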
Cycloheximide cs – Cycloheximide Counterscreen for Small Molecule Inhibitors of Shiga Toxin | max response, % | 300,000 compounds, 12% hits | AID 2314, 2010 | cell reporter, cycloheximide protein synthesis inhibition counterscreen; in the data active = max response mostly above about 13%, no sharp cut-off; inactive = mostly below about 14%; note: read at 38.3 µM for the half of the compounds with a filed dose
SARS PLP yeast – qHTS of Yeast-based Assay for SARS-CoV PLP; 330,000 compounds, 0.19% hits; S. cerevisiae expressing SARS-CoV PLpro, growth rescue; AID 485353, 2010; Potency, µM (highest dose often 32.9 µM), actives largely listed as activators; note: nearly all actives have a fitted effect of over 55% in size
NS1 inh – qHTS Assay for Inhibitors of Influenza NS1 Protein Function; Potency, µM (top dose mostly 46.1 µM); 270,000 compounds, 0.4% hits; AID 2326, 2010; note: actives are rising curves; nearly all actives have a fitted effect of over 50% in size
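OD600 was taken as the measure of yeast growth restored by compound in an NS1-expressing S. cerevisiae strain. Cells had been washed out of glucose medium and diluted 1:100 into galactose -URA medium, pH 6.0.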
Shiga inhibitor – A qHTS for Small Molecule Inhibitors of Shiga Toxin | inhibition, % at 38.7 µM | AID 2315, 2010 | Vero cells, Shiga toxin protein synthesis inhibition reporter | 290,000 compounds, 9.2% hits; in the data active = inhibition mostly above about 28%, no sharp cut-off; inactive = mostly below about 43%
Pf growth 96h – Primary qHTS for delayed death inhibitors of the malarial parasite plastid, 96 hour incubation; Potency, µM (titrated, usually from 28.7 µM), hits mostly inhibitors; 320,000 compounds, 6.9% hits; P. falciparum luciferase reporter growth, 96 h; AID 504834, 2011; active = well fitted inhibition curve with a large enough effect; inconclusive = small, poorly fitted or top-dose-only effect, or another doubt; inactive = no such curve, though single readings can be large or run the other way
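Parasite growth measured via integrated firefly luciferase reporter in P. falciparum. Infected erythrocytes at 2% hematocrit, 0.05% parasitemia final were treated 96 hours at 37 C under 5% CO2, and luminescence was read.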
Hits are given with their value; 0 = inactive; ? = inconclusive; - = not tested or not shown; + = active, no number; [ ] = remark or other dose. Unless noted, calls come from the whole dose curve.

SMILES | Pf growth 48h | Cycloheximide cs | SARS PLP yeast | NS1 inh | Shiga inhibitor | Pf growth 96h
CC(NC(=O)c1ccc(S(=O)(=O)N(C)C)cc1)c1ccc(-n2ccnc2)cc1 (centres undefined) | 0 | 0 | 0 | 0 | 0 | 0
COc1ccc(OC)c(NC(=O)CSc2nc3ccccc3c3nc4ccccc4n23)c1 | 0.83µM | 0 | 0 | 0 | 0 | ?
C=C1CCN(C(C(=O)NCc2ccc(Cl)c(Cl)c2)C(C)C)S(=O)(=O)c2ccccc21 (centres undefined) | - | 0 | - | - | 0 | -
Cc1ccc2c(CSc3nnc(N)s3)cc(=O)oc2c1 | 0 | 32.0 | 0 | 0 | 59.5 | -
O=C(COC(=O)C1CC2C=CC1C2)Nc1ccc([N+](=O)[O-])cc1 (centres undefined) | - | - | 0 | - | - | -
Cc1ccccc1C(=O)N1CCc2cc(-c3csc(NC(=O)CN4CCCC4)n3)ccc21 | 4.15µM | 0 | 0 | 0 | 0 | 0
O=C(O)CCCc1nc2ccccc2s1 | 0 | 0 | 0 | 0 | 0 | -
COc1ccccc1NS(=O)(=O)c1ccc(C(=O)N2CCN(c3ccccc3)CC2)cc1 | ? | - | 0 | - | - | ?
COc1ccc(C(CNC(=O)c2ccc(C)o2)N2CCOCC2)cc1 (centres undefined) | 0 | - | 0 | - | - | 0
Cc1cc(C)n(-c2ccc(C(=O)Nc3ccc4c(c3)OCCO4)cc2)n1 | 0 | 45 | 0 | 0 | 100 | 0
Cc1noc(C)c1C(=O)Nc1nc(-c2ccccc2Cl)cs1 | 0 | 36.1 | 0 | 0 | 65.7 | 0
O=C(Nc1ccc(-c2cnco2)cc1)c1ccc(F)cc1F | 0 | 33.6 | 0 | 0 | 34.6 | 0
Cc1cs/c(=N/C(=S)Nc2ccccc2)n1C | 0 | 101 | 0 | 0 | 143 | 0
O=S(=O)(Nc1cc(F)ccc1F)c1cccc2nonc12 | 0 | 0 | 0 | 0 | 0 | 0
CCOC(=O)Cc1cc(=O)n2[nH]c(-c3ccc(C)cc3)cc2n1 | - | 0 | 0[6.58 µM] | 0 | 0 | 0
CC(CCc1ccccc1)NC(=O)c1ccc(NC(=O)c2ccccc2)cc1 (centres undefined) | ? | 0 | 0 | 0 | 0 | 0
O=C(OCC(=O)c1cccs1)c1ccc(NC(=O)c2ccco2)cc1 | 0 | 59 | 0 | 0 | 0 | 0
CCN(CC)S(=O)(=O)c1cc(NC(=O)C(=O)c2c(-c3ccccc3)cc3ccccn23)ccc1C | - | 0 | 0 | ? | 0 | 12µM
COc1ccc(Nc2nnc(SCC3CCCCO3)s2)cc1 (centres undefined) | 3.7µM | 0 | 0 | 0 | 0 | 13µM
CCOC(=O)CN/C=C(\C#N)c1ccccc1 | 0 | 0 | 0 | 0 | 0 | 0
Cc1cc2c(cc1S(=O)(=O)N(C)Cc1ccccc1)OCC(=O)N2 | 0 | 0 | 0 | 0 | 0 | 0
Cc1ccccc1COC(=O)CCC1=NS(=O)(=O)c2ccccc2N1 | 0 | 0 | - | 0 | 0 | 12µM
COc1ccc(CCC(=O)OCC(=O)Nc2ccc(OC)c(OC)c2)cc1OC | ? | 0 | 0 | 0 | 0 | 0
CCCCCCCCCCOC(=O)C[N+](C)(C)C/C=C(/C)Cl | ? | 0 | 0 | 0 | 0 | 2.33µM
CC(C)=CCC/C(C)=C/CNC(=O)C[C@H]1C[C@H](C(=O)N2CCCCC2)[C@@]2(CCc3ccccc3)c3[nH]c4cc(CCC(=O)N(C)C)ccc4c3CCN2C1=O | - | - | 0 | - | - | -
SMILES | Pf growth 48h | Cycloheximide cs | SARS PLP yeast | NS1 inh | Shiga inhibitor | Pf growth 96h
CCCC(=O)NC(Nc1cc(C(F)(F)F)ccc1Cl)C(Cl)(Cl)Cl (centres undefined) | 11.7µM | 0 | 0 | 0 | 0 | ?
Cc1cc(C)nc(N2CCC(C(=O)Nc3nnc(C)s3)CC2)n1 | 0 | 0 | 0 | 0 | 0 | 0
COc1ccc(CN(CC(=O)NCc2ccccc2)C(=O)CCC(=O)Nc2nccs2)cc1 | 0 | 0 | 0 | 0 | 0 | 0
O=C(O)c1[nH]c2ccc(Br)cc2c1CCN1C(=O)c2cccc([N+](=O)[O-])c2C1=O | 0 | 0 | 0 | 0 | 0 | 0
O=C(CN1C(=O)COc2ccccc21)N1CCc2ccccc2C1 | 0 | 0 | 0 | 0 | 0 | 10µM
O=C(Nc1ccc(Br)cc1Br)c1cccc2c1C(=O)N(C1CCCCC1)C2 | ? | 0 | 0 | 0 | 0 | ?
Cc1ccc(C(c2cc(Cl)c3cccnc3c2O)N2CCN(C)CC2)cc1 (centres undefined) | 4.1µM | 0 | - | 0 | 0 | ?
O=C(NCCc1ccccc1)c1ccc(-n2cnnn2)cc1 | 0 | 46.7 | 0 | 0 | 60.7 | 0
Cc1cc(C)n2nc(-c3ccsc3-n3c(C)ccc3C)cc2n1 | 13µM | 0 | 0 | 0 | 0 | ?
CC(Cc1cccs1)NC(=O)Nc1cccc(Cl)c1 (centres undefined) | - | 59.5 | 0 | 0 | 69.0 | ?
C=CCn1c(=NC(=O)c2cccc(N3C(=O)CCC3=O)c2)sc2cccc(OC)c21 | 0 | 0 | 0 | 0 | 0 | ?
COc1ccc(S(=O)(=O)NC2CC(C)(C)NC(C)(C)C2)c2ccccc12 | ? | 0 | 0 | 0 | 0 | 0
Cc1cccc(CNC(=O)c2ccc3nc(Cc4ccccc4F)oc3c2)n1 | 0 | 58 | 0 | 0 | 111 | 0
Nc1nc(-c2cccc(Br)c2)cs1 | - | 46 | 0 | 0 | 82 | 0
Oc1ccc(COC2CCN(Cc3ccccc3)C2)c2cccnc12 (centres undefined) | 8.28µM | - | 0 | - | - | 11.7µM
COc1ccc(S(=O)(=O)N(C)C)cc1NCC(=O)Nc1cccc(C#N)c1 | ? | 0 | 0 | - | 0 | 12µM
CNC(=O)c1ccc(OC2CSC2)cc1 | 0 | 0 | - | 0 | 0 | 0
O=C(CCCN1C(=O)c2cccnc2Oc2ccc(Cl)cc21)N1CCCCC1 | ? | 0 | 0 | 0 | 0 | 13µM
COc1ccc(S(=O)(=O)N2CCCCC2)cc1NC(=O)CNc1ccc(F)cc1C | ? | - | 0 | - | - | 0
CC(C)(C)c1ccc(OCC(O)CSc2ncn[nH]2)cc1 (centres undefined) | - | 0 | 0 | 0 | 0 | 0
Cc1cccc(OCc2ccc(C(=O)N3CCOCC3)o2)c1 | 0 | 0 | 0 | 0 | 0 | 0
COc1ccc(/C=C/C(=O)N2CCCc3ccccc32)c(OC)c1 | ? | 14.0 | 0 | 0 | 0 | ?
O=C(Cn1nc(C(F)F)cc1C1CC1)N1CCCC1 | 0 | 0 | 0 | 0 | 0 | ?
CCOC(=O)N1CCN(C(=O)CSCc2ccccc2)CC1 | 0 | 35 | 0 | 0 | 0 | ?
COc1ccc(-c2ccnc(-c3ccc(O)cc3)n2)cc1 | 0 | 24 | 0 | - | 0 | 0
SMILES | Pf growth 48h | Cycloheximide cs | SARS PLP yeast | NS1 inh | Shiga inhibitor | Pf growth 96h
COc1cccc(C(=O)N/N=C/c2cn[nH]c2-c2ccc(OC)cc2OC)c1 | 0 | 17 | 0 | 0 | 0 | 0
COc1ccc(-c2oc3cc(O)c(OC)c(O)c3c(=O)c2OC)cc1 | ? | 16.3 | 0 | 0 | 0 | ?
CC(C)c1ccc(OCC(=O)N(Cc2ccccc2)c2ccccn2)cc1 | 0 | 14 | 0 | 0 | 0 | ?
CCN1CCN(c2cc(C)c3cc(NC(=O)c4ccc(Br)o4)ccc3n2)CC1 | 2.3µM | 15 | 0 | 0 | 0 | 0
O=C(C[n+]1ccccc1)Nc1c(Cl)cc(Cl)cc1Cl | 0 | 0 | 0 | 0 | 0 | 0
CNC(=S)Nc1cccc2[nH]ncc12 | 0 | 0 | 0 | 0 | 0 | 0

High-throughput results as filed in PubChem.
